Measured values reported in PubChem BioAssay (NCI).
The panel holds about 79,000 compounds, 15% with a hit somewhere; the sample as a whole holds those more often. Rule as the data show it: active = growth inhibition above about 70%; inactive = the rest.

Assays:
[1] = NCI Yeast Anticancer Drug Screen. Data for the rad50 strain (AID 155);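 also: 0% = growth of vehicle-only cultures of the same strain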; settings: S. cerevisiae rad50 strain growth inhibition; at 50.0 µM; active compounds read high
How it was run: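 Relative growth inhibition (compound vs vehicle) was measured in yeast with a defined repair-gene alteration.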

[2] = NCI Yeast Anticancer Drug Screen. Data for the mec2-1 strain (AID 157); settings: S. cerevisiae mec2-1 strain, at 50.0 µM, active compounds read high
How it was run: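 Readout is yeast growth inhibition, normalised to vehicle-treated controls, in the mec2-1 strain exposed to compound.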

[3] = NCI Yeast Anticancer Drug Screen. Data for the sgs1 mgt1 strain (AID 161);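 also: 0% = growth of cultures given vehicle only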; settings: S. cerevisiae sgs1 mgt1 strain, at 50.0 µM, active compounds read high
How it was run: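 Compounds are added to genetically altered yeast, and growth is compared with cultures given vehicle alone to give percent inhibition.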

[4] = NCI Yeast Anticancer Drug Screen. Data for the cln2 rad14 strain (AID 165);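 also: 0% = growth equal to vehicle treated cultures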; settings: S. cerevisiae cln2 rad14 strain, at 50.0 µM, active compounds read high
How it was run: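 Relative to vehicle controls, growth inhibition of compound-treated cln2 rad14 yeast was recorded.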

[5] = NCI Yeast Anticancer Drug Screen. Data for the bub3 strain (AID 167); settings: S. cerevisiae bub3 mutant strain, at 50.0 µM, active compounds read high
How it was run: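 Screening used yeast with an engineered genetic alteration affecting cell cycle control. Compound-exposed cultures were compared with vehicle cultures, and reduced growth was taken as inhibition.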

[6] = NCI Yeast Anticancer Drug Screen. Data for the mlh1 rad18 strain (AID 175); settings: S. cerevisiae mlh1 rad18 strain growth inhibition; at 50.0 µM; active compounds read high
How it was run: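 Test agents were incubated with a yeast strain of defined genotype (DNA damage repair defect). Inhibition of growth was derived by comparison with vehicle-exposed cultures.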

Measured: growth inhibition

Nn1cnc2nccnc2c1=O
inactive: [1] 1% | [2] 4.65% | [3] -10.7% | [4] -17.4% | [5] 2.4% | [6] -5.6%

C=CCc1cc(OC)c2c(c1)C(OC)CC(c1ccc(OC)c(OC)c1)O2 (stereo not given)
inactive: [1] -3.7% | [2] -34.3% | [3] -6.05% | [4] 12.6% | [5] -12.7% | [6] -17.9%

O=c1[nH]nc(Cc2ccccc2)n1CCCl
inactive: [1] 16.9% | [2] 13.8% | [3] 15.6% | [4] -3.7% | [5] 8.35% | [6] 11.5%

O=C(c1cccc(Cl)c1)c1cccc2ccccc12
inactive: [1] -1.7% | [2] 5.6% | [3] 19.6% | [4] -37% | [5] 41.9% | [6] -10.2%

CC(CC[C@@H](O)C(C)(C)O)C1[C@@H](O)CC2(C)C3CC(O)C4C(C)(C)[C@@H](OC5OC(CO)C(O)C(O)C5O)CC[C@@]45C[C@@]35CC[C@]12C (stereo not given in full)
inactive: [1] -14.9% | [2] 2.65% | [3] 0.15% | [4] -30.2% | [5] -5.9% | [6] -28.1%

O=C1CC(=O)C(C(=O)c2ccccc2)N1 (stereo not given)
inactive: [1] 18.3% | [2] 8.55% | [3] 5.3% | [4] 1.8% | [5] 7.8% | [6] -2.45%

N#CC(C#N)N=Cc1ccncc1
inactive: [1] 14.2% | [2] 12.2% | [3] -21.6% | [4] -12.8% | [5] -1.1% | [6] -29.2%

C/C(=C/c1c(C)c([N+](=O)[O-])c(C)c(C)c1[N+](=O)[O-])C(=O)O
inactive: [1] -3.3% | [2] 38.8% | [3] 14.7% | [4] 11.4% | [5] 30.9% | [6] 37%

CC(C)SC(CC(O)C(O)COC(=O)c1ccccc1)SC(C)C (stereo not given)
inactive: [1] -8.05% | [2] -0.15% | [3] 6.15% | [4] -8.35% | [5] -4.7% | [6] 17.8%

CCCCCCCCCCCCCCCC1=NN(c2ccc([N+](=O)[O-])cc2)C(=O)C1
inactive: [1] 14.9% | [2] -3.8% | [3] -25.8% | [4] -8.4% | [5] 1.3% | [6] 0.75%

CC(=O)OC1C(=O)OCC23CCC(C)=CC2OC2CC(OC(=O)/C=C/C=C/C(=O)OCCC1C)C3(C)C21CO1 (stereo not given)
inactive: [1] -35.5% | [2] -4.45% | [3] -31.3% | [4] -4.4% | [5] -22.6% | [6] -19.6%

Cc1ccc(C2=Nn3c(nc4sc(C)c(C)c4c3=O)SC2)cc1
inactive: [1] -27.9% | [2] -3.25% | [3] -23.1% | [4] 6.15% | [5] -22.1% | [6] -10.6%

O=C1C2C(C(=O)N1c1ccccc1)C1(c3cccnc3)NC(=O)C2(Cc2cccnc2)c2ccccc21 (stereo not given)
inactive: [1] 12.6% | [2] -5.85% | [3] 8.95% | [4] 19.7% | [5] -1.55% | [6] 13.5%

Nc1cc(=O)[nH]c(SC2OC(CO)C(O)C2O)n1 (stereo not given)
inactive: [1] 29.1% | [2] -9.6% | [3] 9% | [4] -44.1% | [5] 0.1% | [6] 17.6%

CCOC(=O)/C(Cl)=C1\SN(C(=O)OCC)N=C1C
inactive: [1] -7.65% | [2] -3.7% | [3] -11.4% | [4] 54.7% | [5] 3.8% | [6] 3.65%

O=C(CCN1C(=O)NC(c2ccccc2)(c2ccccc2)C1=O)NCCN1CCOCC1
inactive: [1] -0.6% | [2] 13.5% | [3] 5.7% | [4] 0.95% | [5] -2% | [6] 24.7%

COc1cc(C2c3cc4c(cc3OC(Nc3ccccc3)C2C)OCO4)cc(OC)c1OC (stereo not given)
inactive: [1] -12.7% | [2] 5.6% | [3] 2.95% | [4] -10.6% | [5] -6.5% | [6] 20.8%

CCOC1C=CCCC1 (stereo not given)
inactive: [1] -1.75% | [2] 23.6% | [3] -6.35% | [4] 9.4% | [5] 14.8% | [6] -14%

CC(=O)[C@@H](C)C(=O)N1C(=O)OC[C@@]12[C@@H]1CC[C@@H](C1)C2(C)C
inactive: [1] -13.8% | [2] -31.4% | [3] -25.9% | [4] -26.4% | [5] 10.8% | [6] -32%

CCCCSCCOC(=O)C1C2CCC(O2)C1C(=O)O (stereo not given)
inactive: [1] 19.5% | [2] -3.85% | [3] 0.1% | [4] 13.4% | [5] -1.25% | [6] 13.8%

CCOC(=O)/C(C)=C\C1C(C)=CC(=O)CC1(C)C (stereo not given)
inactive: [1] -0.05% | [2] -16.1% | [3] -5.1% | [4] -29% | [5] 20.4% | [6] -7.15%

CCOC(=O)NC(=O)c1cn(CCSCCOC(=O)NCCCCCCNC(=O)OCCSCCn2cc(C(=O)NC(=O)OCC)c(=O)[nH]c2=O)c(=O)[nH]c1=O
inactive: [1] 28.7% | [2] 20.6% | [3] 11.9% | [4] 12.9% | [5] -51.2% | [6] 23.2%

C1CCC(N=C2N(C3CCCCC3)C(=NC3CCCCC3)N2C2CCCCC2)CC1
inactive: [1] 4.7% | [2] -28.3% | [3] -7.2% | [4] -19.6% | [5] -20.6% | [6] -4.35%

CNc1ccc(OC)cc1
inactive: [1] -4.9% | [2] -0.9% | [3] -13.4% | [4] -1% | [5] 7.35% | [6] 3.25%

O=c1c2ccccc2nc(-c2ccccc2)n1/N=C/c1cccnc1
inactive: [1] 0.9% | [2] 49.5% | [3] 30.8% | [4] -10.8% | [5] 7.5% | [6] 41.2%

COc1cccc(/C=C2\C(=O)N(C(=O)Cc3ccccc3)N=C2C)c1
inactive: [1] 4.3% | [2] -30.2% | [3] -34.8% | [4] -0.45% | [5] -14.8% | [6] -24.1%

O=C(NC(=O)c1ccccc1O)c1ccccc1
inactive: [1] -4.6% | [2] 5.45% | [3] -15.4% | [4] -0.35% | [5] -19.5% | [6] -11.2%

COc1ccc(CCC2c3cc(OC)c(OC)cc3CCN2C)cc1OC (stereo not given)
inactive: [1] -41.5% | [2] -15.7% | [3] -6.75% | [4] 5.35% | [5] -19.9% | [6] -4.85%

OC1(Cc2ccccn2)CCCc2ccccc21 (stereo not given)
inactive: [1] 7.5% | [2] 9.55% | [3] -1.95% | [4] -15.3% | [5] -8.45% | [6] 4.95%

COn1c(-c2ccccc2)nc2c1C(=O)N(C)CN2C
inactive: [1] -14.2% | [2] 1.7% | [3] 7.3% | [4] -47.8% | [5] -6.9% | [6] 5.4%

O=C(C[n+]1ccnc2ccccc21)c1ccc(Br)cc1
inactive: [1] 15.7% | [2] -3.05% | [3] 2% | [4] 6.45% | [5] -6.6% | [6] 13%

O=C1/C(=N\N(C(=O)c2ccccc2)c2ccccc2)c2cccc3cccc1c23
inactive: [1] 11.8% | [2] 49% | [3] 20.4% | [4] 12.2% | [5] 24.9% | [6] 35.9%

Oc1ccc2ccccc2c1/C=N\Sc1ccc(Br)cc1
inactive: [1] 35.1% | [2] 37.5% | [3] 64.2% | [4] 28.5% | [5] 32.2% | [6] 49.5%

Cc1ccc(OC/C=C/c2ccc(C#N)cc2)cc1
inactive: [1] 2.55% | [2] 0.05% | [3] -4.15% | [4] -17.6% | [5] 1.8% | [6] -3%

CC(C)OP(=O)(c1ccccc1)c1ccc2c(c1)OCCOCCOCCOCCO2 (stereo not given)
inactive: [1] -3.05% | [2] -2.2% | [3] 0.75% | [4] 7.05% | [5] -2.1% | [6] 24.7%

O=[N+]([O-])c1ccc(N=NNc2ccc(N=Nc3ccccc3)cc2)cc1
inactive: [1] 12.1% | [2] -18.8% | [3] -1% | [4] 6.7% | [5] 0.1% | [6] 4.6%

CCSc1[nH]c2nc[nH]c(=O)c2c1C#N
inactive: [1] -8.1% | [2] 21.2% | [3] -32.5% | [4] -17.8% | [5] 0.45% | [6] -8.4%

c1ccc(C2=C(c3ccccc3)c3ccccc3C2)cc1
inactive: [1] 0.3% | [2] -7.3% | [3] 8.55% | [4] 0.35% | [5] -8.85% | [6] -9.35%

CCC1CN2CCc3cc(OC)c(OC)cc3C2CC1CC1c2cc(OC)c(OC)cc2CCN1C(=O)C1CCCN1 (stereo not given)
inactive: [1] -1.45% | [2] -1.45% | [3] 12.1% | [4] 6.85% | [5] 7.65% | [6] -3.4%

Nc1ccn(C2OC(COC(=O)C34CC5CC(CC(C5)C3)C4)C(O)C2O)c(=O)n1 (stereo not given)
inactive: [1] -14.5% | [2] 0.4% | [3] -35.5% | [4] -2.4% | [5] -31.2% | [6] 6.3%
